Legend:
Assay in all cases: PBM binding z-score (relative to random genomic background probes); higher = stronger binding; sequences stand for … in GC…GCGATTGACAGCGTAGAATGAAGG
[1] = test system: PPARg:RXRa DBDmut IVT, anti-RXR (DBD mutation: RXRa K156A/R161A, NR concentration 270 nM, RXRa partner concentration 90 nM)
Method in brief: (§1)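 Scanned fluorescence from custom Agilent 4×180K protein-binding microarrays was regression-normalized. Binding z-scores use random background probes as reference. Ligand-free nuclear receptor dimers were incubated on the arrays for 1 h and detected with antibodies against each partner (one per run).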

[2] = test system: PPARg:RXRa IVT, anti-PPARg (NR concentration 270 nM, RXRa partner concentration 90 nM)
Method in brief: as §1

[3] = test system: PPARg DBDmut:RXRa IVT, anti-PPARg (DBD mutation: PPARg1 K132A/R137A, NR concentration 270 nM, RXRa partner concentration 90 nM)
Method in brief: as §1

[4] = test system: PPARg DBDmut IVT, anti-PPARg (DBD mutation: PPARg1 K132A/R137A, NR concentration 270 nM)
Method in brief: as §1

[5] = test system: PPARg homodimer (NR concentration 180 nM)
Method in brief: as §1

[6] = test system: PXR:RXRa (NR concentration 270 nM, RXRa partner concentration 90 nM)
Method in brief: as §1

[7] = test system: PXR homodimer (NR concentration 270 nM)
Method in brief: as §1

[8] = test system: RARa:RXR (NR concentration 270 nM, RXRa partner concentration 90 nM)
Method in brief: as §1

[9] = test system: RARa homodimer (NR concentration 270 nM)
Method in brief: as §1

[10] = test system: RARb:RXRa (NR concentration 270 nM, RXRa partner concentration 90 nM)
Method in brief: as §1

[11] = test system: RARb homodimer (NR concentration 270 nM)
Method in brief: as §1

[12] = test system: RARg:RXRa (NR concentration 270 nM, RXRa partner concentration 90 nM)
Method in brief: as §1

[13] = test system: RARg homodimer (NR concentration 270 nM)
Method in brief: as §1

[14] = test system: RXRa DBDmut IVT, anti-RXR (DBD mutation: RXRa K156A/R161A, NR concentration 90 nM)
Method in brief: as §1

[15] = test system: RXRa homodimer (NR concentration 180 nM)
Method in brief: as §1

[16] = test system: THRa:RXRa (NR concentration 90 nM, RXRa partner concentration 90 nM)
Method in brief: as §1

[17] = test system: THRa homodimer (NR concentration 90 nM)
Method in brief: as §1

[18] = test system: VDR homodimer (NR concentration 270 nM)
Method in brief: as §1

Row | Sequence | PBM binding z-score [1] | PBM binding z-score [2] | PBM binding z-score [3] | PBM binding z-score [4] | PBM binding z-score [5] | PBM binding z-score [6] | PBM binding z-score [7] | PBM binding z-score [8] | PBM binding z-score [9] | PBM binding z-score [10] | PBM binding z-score [11] | PBM binding z-score [12] | PBM binding z-score [13] | PBM binding z-score [14] | PBM binding z-score [15] | PBM binding z-score [16] | PBM binding z-score [17] | PBM binding z-score [18]
1 | GATACAGGGTCTGCTAGAGGCCAGAGTATGGAAA | -0.826 | -0.333 | -1.05 | -1.35 | -0.406 | -0.54 | -0.558 | -0.523 | -0.148 | 0.305 | 0.393 | 0.857 | 0.279 | -0.877 | -0.0451 | -0.093 | -0.687 | -0.39
2 | TCTTGTAGATCAAAGGTTAATAAAGCCGAAGCCT | 2.46 | 3.56 | 0.977 | 1.2 | 1.25 | 1.62 | 0.19 | 2.43 | 1.02 | 1.64 | 1.25 | 1.51 | 0.841 | 1.09 | 2.55 | 1.32 | -0.223 | 0.243
3 | ACTCGGAGGACAAAGGTCAGAGCTACGCCAGTGA | 0.692 | 3.72 | 0.709 | 0.127 | 3.04 | 3.91 | 0.0188 | 5.19 | 2.21 | 4.44 | 4.27 | 5.92 | 5.23 | 1.08 | 5.45 | 3.35 | 0.581 | 1.03
4 | ATCTCTAGGTAAAAGTTCAGTGGATCCCGAGGAT | 2.25 | 3.58 | 1.28 | 1.66 | 1.32 | 2.05 | 1.71 | 1.76 | 1.18 | 2.41 | 2.32 | 2.02 | 2.08 | 0.861 | 1.53 | 1.2 | 0.272 | 1.72
5 | TCATATAGGTAATCCAGGTGAAAGTCGGCATCTA | 4.8 | 4.82 | 1.66 | 1.21 | 1.69 | 0.657 | 0.114 | 1.28 | 0.866 | 0.724 | 0.511 | 0.501 | 0.455 | 1.5 | 0.995 | 2.41 | 1.35 | 0.168
6 | GATACAGGGTTAGCTAGAGGCCAGAGTATGGAAA | -0.257 | 0.231 | -0.237 | -1.22 | 0.107 | 0.293 | -0.052 | 0.625 | -0.595 | 1.07 | 0.99 | 3.12 | 0.756 | -0.477 | 0.857 | 1.23 | -0.252 | 0.162
7 | TTACCAAGGTGATCTGAGGTCGTTGATCCAACTC | 0.904 | 1.97 | 0.232 | -0.0515 | 1.46 | 5.06 | 1.41 | 2.02 | 0.209 | 1.55 | 1.63 | 0.881 | 0.757 | 0.903 | 1.37 | 4.77 | 2.67 | 2.96
8 | GCGACTGGTGCAAAGCAGGTTACCATAAGGTTGG | -0.384 | 0.329 | -0.718 | -1.22 | -0.73 | -0.0682 | -0.682 | 0.163 | -1.27 | -0.0547 | 0.217 | -0.209 | -0.317 | -0.409 | 0.0236 | 1.93 | -0.397 | -0.448
9 | CCTACTGGGACACGAAAGGTCATTGATTCAGTGA | 5.93 | 5.78 | 0.301 | -0.131 | 2.99 | 4.91 | 2.47 | 4.98 | 1.59 | 4.06 | 4.97 | 4.63 | 4.53 | 0.718 | 5.12 | 3.77 | 1.35 | 2.67
10 | TCTTGTAGATCAGCAGGTTTAGAAAGCTGGCCAA | 1.21 | -0.135 | -0.815 | -0.0639 | -0.866 | -0.251 | -0.893 | -0.334 | -0.74 | -0.387 | -0.607 | -0.508 | -0.884 | 0.412 | -0.374 | -0.307 | -0.755 | -0.457
11 | GCTAGTTGGTCAGTAAAAGGTCTCACACCGGTCG | 0.501 | 0.748 | 0.0123 | -0.176 | 0.542 | -0.0714 | 0.00189 | 0.298 | -0.00415 | 1.19 | 1.45 | 0.572 | 0.449 | -0.133 | 0.172 | 0.0932 | 0.0808 | -0.174
12 | AGGATGAGGTTACCAAAGATCAGGGAAACGCTTG | 0.68 | 1.09 | 0.557 | 0.461 | 1.12 | 1.47 | 0.27 | 2.02 | 0.36 | 2.12 | 1.18 | 1.94 | 1.65 | 0.402 | 2.51 | 2.67 | 1.29 | 0.534
13 | TCTGCTAGGTCAACTATGGTCAGCTAATCTGCTA | 3.77 | 4.24 | 0.825 | 0.277 | 1.55 | 2.47 | -0.42 | 2.76 | 0.288 | 4.38 | 3.57 | 4.26 | 5.22 | 1.45 | 3.13 | 3.87 | 0.915 | 0.149
14 | AGTACGAGGGCAATGAGTTGATAGCACGGGTGGC | 1.59 | 1.15 | 0.233 | 0.248 | 0.203 | 1.32 | 5.08 | 0.221 | 0.00797 | 2.08 | 1.2 | 1.06 | 1.62 | 2.1 | 0.711 | 1.07 | -0.111 | 2.98
